High-throughput results as filed in PubChem.
Only some compounds are listed: those with a hit (about 2.4% of all), similar ones and a draw of the others.
Pol iota inh: qHTS for Inhibitors of Polymerase Iota. Pol iota fluorescent replication assay, 10 min. Potency, µM (highest dose often 115 µM), for inactives: at the top dose activity, negative = inhibition, most hits filed as inhibitors. actives 1% (n = 390,000)
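Fluorescent replication assay read twice, at 0 min and 10 min after adding 50 nM (final) substrate. Enzyme (10 nM) and compounds were first incubated 15 min at room temperature; enzyme-free buffer wells were negative controls.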
Pol beta inh: qHTS Assay for Inhibitors of DNA Polymerase Beta. P06746. Pol beta primer extension/strand displacement, fluorescence kinetic. Potency, µM (titrated, usually from 114 µM), without a hit: top-dose activity change, negative = inhibition, actives largely listed as inhibitors. actives 1.3% (n = 340,000). AID 485314, 2010; also: % is scaled to controls: 0 for no effect and ±100 for the full control effect
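Pol beta (10 nM) and compounds were preincubated 15 min at room temperature, then 50 nM substrate (final) started primer extension/strand displacement. Reads were taken at 0 and 10 min; concentration-response data were fitted to a four-parameter Hill equation.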
WRN inhibitor: qHTS for Inhibitors of WRN Helicase. Bifunctional 3'-5' exonuclease/ATP-dependent helicase WRN (Homo sapiens), Q14191. WRN helicase unwinding, fluorescent forked duplex, kinetic. Potency, µM (doses to about 114 µM), for inactives: at the highest dose activity change, negative = inhibition, most hits filed as inhibitors. actives 0.46% (n = 360,000). AID 651768, 2012; also: % is scaled to controls: 0 for no effect and ±100 for the full control effect; nearly all actives have a fitted effect of over 55% in size
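Screening of the MLSMR collection measured strand separation of a quenched forked DNA duplex (100 nM) by 20 nM WRN with 2 mM ATP, all final. Compounds were preincubated with enzyme 15 min at room temperature.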
Pol kappa inh: qHTS for Inhibitors of Polymerase Kappa; DNA polymerase kappa (Homo sapiens), Q9UBT6; purified Pol kappa, fluorescent DNA synthesis assay, 10 min; Potency, µM (doses to about 107 µM), for the others: at the highest dose activity, negative = inhibition, hits mostly inhibitors; actives 0.53% (n = 400,000); also: % is scaled to controls: 0 for no effect and ±100 for the full control effect
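10 nM Pol kappa preincubated 15 min at room temperature with compounds, then reaction started with substrate at 50 nM final. Fluorescence read kinetically at 0 and 10 min; buffer-only wells served as negative control.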
FEN1 inh: qHTS Assay for the Inhibitors of Human Flap endonuclease 1 (FEN1). P39748. actives 0.35% (n = 390,000). AID 588795, 2011. Recombinant FEN1 flap cleavage, fluorescence, 15 min. Potency, µM (top dose mostly 114 µM), for the others: at the top dose activity change, negative = inhibition, usual class: inhibitors; also: % is scaled to controls: 0 for no effect and ±100 for the full control effect; nearly all actives have a fitted effect of over 65% in size
Target sequence (P39748 whole entry, looked up): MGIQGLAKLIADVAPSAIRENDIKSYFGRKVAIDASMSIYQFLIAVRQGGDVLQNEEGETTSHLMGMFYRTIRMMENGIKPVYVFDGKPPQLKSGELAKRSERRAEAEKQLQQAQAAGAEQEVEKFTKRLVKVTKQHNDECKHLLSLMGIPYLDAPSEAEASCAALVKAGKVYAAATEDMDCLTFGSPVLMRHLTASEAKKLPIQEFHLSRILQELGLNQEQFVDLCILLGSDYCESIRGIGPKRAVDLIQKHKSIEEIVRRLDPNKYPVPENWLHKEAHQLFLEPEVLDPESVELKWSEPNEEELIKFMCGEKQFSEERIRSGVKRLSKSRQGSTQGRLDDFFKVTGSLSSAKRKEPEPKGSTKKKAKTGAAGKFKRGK
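Quantitative HTS format: each compound was titrated, incubated with 10 nM nuclease for 15 min at room temperature, then challenged with flap substrate at 50 nM final. Signal change over 15 min gave concentration–effect curves.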
Pol eta inh: qHTS for Inhibitors of Polymerase Eta; DNA polymerase eta (Homo sapiens), Q9Y253; recombinant Pol eta, fluorescent DNA replication assay; Potency, µM (top dose mostly 114 µM), inactives show top-dose activity change, negative = inhibition, actives largely listed as inhibitors; actives 1.2% (n = 390,000); AID 588591, 2011; also: % is scaled to controls: 0 for no effect and ±100 for the full control effect
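Pol eta at 10 nM preincubated with compounds 15 min at room temperature; reaction started with fluorescent substrate (50 nM final) and read kinetically at 0 and 10 min.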
The depositor's hits bear a star; ? = inconclusive; nt = not tested or not shown; ! = a repeat was not active; [ ] = another dose, or the depositor's remark. Calls follow the shape of the dose curve; as a rule, active = well fitted curve in the direction sought with a large enough effect; inconclusive = small, poorly fitted or top-dose-only effect, or another doubt; inactive = no such curve, though single readings can be large; an effect the other way counts as inactive or inconclusive. Potency is read from the fitted curve at half-maximal effect.

SMILES | Pol iota inh | Pol beta inh | WRN inhibitor | Pol kappa inh | FEN1 inh | Pol eta inh
O=C(c1nnsc1S(=O)(=O)c1ccc(Cl)cc1)N1CCOCC1 | 103% | -1% | -36% | 5% | -1% | 5%
O=[N+]([O-])c1ccc(O)c(Nc2ncnc3ccccc23)c1 | -19% | 28µM* | 5% | -11% | -4% | ?
CC(=O)Oc1ccc2occ(-c3ccccc3)c2c1 | -14% | 56µM* | -12% | -10% | 5% | -10%
CC1CCc2c(sc(NC(=O)c3cc(-c4cccc(Cl)c4)on3)c2C(N)=O)C1 (stereo not given) | -17% | -14% | nt | -4% | -4% | 2%
Cc1ccc(-c2nn(-c3ccccc3)cc2C=C2SC(=S)N(CCS(=O)(=O)O)C2=O)cc1 | nt | nt | 20µM* | nt | nt | nt
COc1ccc(C2CC(=O)Oc3c(C(CCN4CCOCC4)c4ccc5c(c4)OCO5)c(OC)cc(OC)c32)cc1 (stereo not given) | ? | nt | nt | -10% | -20% | nt
COc1ccc2c(c1)Cc1sc(NC(=O)c3ccc(Cl)cc3)nc1-2 | 22µM* | 0% | nt | ? | ? | -10%
Cc1ccc2oc(-c3cc(NC(=O)c4ncn[nH]4)ccc3O)nc2c1 | 34% | ? | -10%[11.6 µM] | -8% | -33% | 45µM*
O=C(/C=C/c1ccc(Br)cc1)c1ccco1 | ? | -17% | ? | -9% | -1% | 2%
O=C(CSc1nc2sc3c(c2c(=O)n1-c1ccccc1)CCCC3)N/N=C/c1ccc(C(=O)O)cc1 | 40µM* | ? | 1%[11.6 µM] | ? | 4% | ?
Cc1[nH]c2c(ccc3cccnc32)c1C | 65% | 1% | 2% | -6% | 0% | -18%
CCOc1cc(/C=C2\C(=O)N(Cc3ccc(C)cc3)C(C)=C2C(=O)OC)ccc1O | -1% | -1% | 79µM* | -12% | -5% | -7%
CC1=NN(c2ccccc2)C(=O)/C1=C/C=C/c1ccccc1 | 9% | 36% | -16%[11.6 µM] | -3% | -19% | 16µM*
COc1ccc(NC(=O)c2cc(C)nc3ccccc23)cc1S(=O)(=O)N1CCOCC1 | 58% | nt | -22% | -9% | -3% | 8%
O=C(NCCc1cn2ccccc2n1)c1cc(COc2ccc3ncccc3c2)on1 | 36% | 40µM* | -4% | -23% | 0% | -10%
CCC(C(=O)Nc1cc(-c2cn3cccnc3n2)ccc1C)c1ccccc1 (stereo not given) | -23% | 40µM* | nt | 0%[60.1 µM] | 3% | 13%
CN(C)c1ccc(C(CNS(=O)(=O)c2ccc(Cl)cc2)N2CCCC2)cc1 (stereo not given) | -1% | 1% | nt | -10%[60.1 µM] | 11% | -5%
Nc1cc(=O)[nH]c(SCC(=O)Nc2ccc3c(c2)CCC3)n1 | 68% | ? | -5% | -2% | 4% | -13%
Nc1ccc(O)c([N+](=O)[O-])c1 | 79µM* | nt | -5% | -24% | -17% | -13%
Cc1ccc2cccc(S(=O)(=O)Nc3ccc4c(c3)OCO4)c2n1 | ? | 45µM* | -9%[11.6 µM] | -24% | -1% | ?
COc1ccc(Cn2ccc3nc(C)c(C(=O)N4CCN(c5ccccc5F)CC4)cc3c2=O)cc1 | 2% | 9% | nt | -7% | -2% | -11%
O=C1NC(=O)C(=Cc2ccccc2[N+](=O)[O-])S1 | ? | nt | 13% | -5% | 2% | 89µM*
COc1cccc(O)c1O | nt | nt | nt | 3.2µM* | nt | nt
CCc1ccc(-c2nc(CS(=O)CC(=O)NCc3ccco3)c(C)o2)cc1 (stereo not given) | 12% | ? | -5% | -10% | 13% | 89µM*
CCN1CCN(Cc2ccc(NC(=O)c3ccc(C)c(NC(=O)c4cc(-c5ccc(Br)cc5)n[nH]4)c3)cc2C(F)(F)F)CC1 | -24% | -2% | 4% | -8% | -1% | -14%
SMILES | Pol iota inh | Pol beta inh | WRN inhibitor | Pol kappa inh | FEN1 inh | Pol eta inh
O=C(Nc1ccc2c(c1)OCO2)c1cccc2c1C(=O)N(Cc1cccnc1)C2 | ? | 40µM* | -28% | -12% | -32% | ?
Cc1ccc(S(=O)(=O)NCC(=O)OCc2cc(=O)oc3c(C)c(C)ccc23)cc1C | 10% | nt | -4% | -22% | -14% | -11%
O=c1cc(CCl)nc2sc3ccccc3n12 | 35µM* | ? | -5%[11.6 µM] | ? | -1% | 50µM*
CCOC(=O)C1CCN(c2nc3c(S(=O)(=O)c4ccccc4)nnn3c3ccsc23)CC1 | 17% | 34% | nt | 3% | -3% | 10%
Cc1ccc(S(=O)(=O)N2CCN(C(=O)c3cccc(-n4cccc4)c3)CC2)cc1 | 22µM* | nt | ? | 79µM* | -3% | 18µM*
Cc1ncc(CO)c2c1Oc1nc(-c3ccccc3)nc(SCC(=O)N(C)c3ccccc3)c1C2 | nt | 56µM* | nt | nt | nt | nt
CC1O[C@@H](OC2C(COC3OC(CO)C(O)[C@H](O)C3O)OC(OC3CC[C@]4(C)C(CC[C@@]5(C)[C@@H]4CC=C4[C@@H]6CC(C)(C)CC[C@]6(CO)C(O)C[C@]45C)C3(C)C)C(O)C2O)C(O)C(O)C1O (stereo not given in full) | -6% | nt | -1% | -5% | -13% | -7%
C1=Cc2ccccc2/C1=C/c1ccc2c(c1)OCO2 | 16% | nt | nt | -12% | 1% | nt
Cc1ncc(CN2CCCC(C(=O)Nc3ccc(-c4ccco4)cc3)C2)cn1 (stereo not given) | 32µM* | -2% | -30% | ? | -13% | ?
O=C1N/C(=C/c2cccn2-c2ccccc2)C(=O)N1Cc1ccc(F)cc1 | 30% | -12% | 4% | -2% | 1% | 3%
N=C1S/C(=C\c2ccco2)C(=O)N1c1nccs1 | ? | ? | -7%[11.6 µM] | -36% | -25% | ?
CCCCC[C@H](O)/C=C/[C@H]1C=CC(=O)[C@@H]1C/C=C\CCCC(=O)O | nt | 3.2µM* | nt | 2%[19.4 µM] | nt | nt
Cc1c(O)c2c(c(C(=O)/C=C/c3ccccc3)c1O)OC(C)(C)C=C2 | -24% | nt | nt | -20% | -26% | nt
CCCCCCCC/C=C\CCCCCCCCCCCC(=O)O | nt | nt | nt | 11µM* | nt | nt
COc1ccc(/C=C2\SC(=S)N(CCCC(=O)NNC(=O)c3ccccc3O)C2=O)cc1 | 55% | 4% | -11%[57.1 µM] | -20% | -3% | 8%
O=[N+]([O-])c1ccc(-[n+]2ccc3ccccc3c2)c([N+](=O)[O-])c1 | ? | nt | -12%[11.6 µM] | 79µM* | -21% | -25%
Cc1ccc(C(=O)N/N=C2\CCc3ccccc32)c(C)c1 | 22% | 0.16µM* | 8% | -3% | -1% | -1%
